Drawing on PubChem BioAssay (Tox21), this text covers Potency for 40 compounds.

Inconclusive results are not listed. Entries that show only a call come without a potency. Activity calls are given as the source filed them. Calls follow the shape of the full dose curve.

This assay in a line: qHTS assay for small molecules that induce genotoxicity in human embryonic kidney cells expressing luciferase-tagged ATAD5 - cell viability (AID 651634). Also: nearly all actives have a fitted effect of over 25% in size. To be noted: HEK293T ATAD5-luc cells viability, CellTiter-Fluor, 15.5 h; series mostly up to 83.3 µM. From the text: National Center for Advancing Translational Sciences [NCATS]
NIH Chemical Genomics Center [NCGC]
U.S. Environmental Protection Agency [EPA]
National Institutes of Environmental Health Sciences [NIEHS]
National Toxicology Program [NTP]
U.S. Food and Drug Administration [FDA]
Enhanced Level of Genome Instability Gene 1 (ELG1; human ATAD5) protein levels increase in response to various types of DNA damage. Using a luciferase reporter-gene tagged with ElG1, a cell-based assay [developed by Kyungjae Myung, NHGRI, NIH] was used to measure the induction of ATAD5 in human embryonic kidney cells (HEK293T). So, increase in luciferase activity can be used to identify the compounds that cause genetic stress. In addition to genotoxicity, these cells were also used to test for cytotoxicity by measuring the protease activity within live cells.
Tox21 Assay Protocol Summary:
For cytotoxicity screening, 2,000 cells in 5 uL/well were dispensed into white, solid-bottom 1536-well plates using a Multidrop Combi (Thermo Scientific) dispenser. Following transfer of 23 nL compound or DMSO vehicle by a pin tool, the plates were incubated 15.5 hr at 37C and 5% CO2. 1 ul CellTiter-Fluor reagent (Promega, Madison, WI) was then added to each plate and following 30 min incubation at 37C, fluorescence intensity was quantified on a ViewLux CCD-based plate reader.
On the technique in general: Quantitative high-throughput screening tests each substance at several concentrations.
As for `COc1cc(NS(=O)(=O)c2ccc(N)cc2)nc(C)n1`, the Potency result is “inactive”.

As for `CC(=O)OCCC(C)CC(C)(C)C` (stereo not given), the Potency entry was “inactive”.

Turning to `CC(C)(C)NCC(O)COc1cccc2c1C[C@H](O)[C@H](O)C2` (stereo not given in full), the Potency entry was “inactive”.

Consider `Cc1cccc2sc(N)nc12`, for which the Potency result is “inactive”.

`COC(OC)OC`: the Potency entry is “inactive”.

For `CCN(CC)C(=O)N1CCN(C)CC1`, the Potency result is “inactive”.

As for `CC(CCc1ccc(O)cc1)NCCc1ccc(O)c(O)c1` (stereo not given), the Potency entry was “inactive”.

On to `CC(C)(O)CCc1ccccc1`, for which the Potency entry was “inactive”.

As for `O=C(O)CCC(=O)c1ccc(-c2ccccc2)cc1`, the Potency entry is “inactive”.

For the compound `O=C(/C=C/c1ccc([N+](=O)[O-])cc1)c1ccccc1`, the Potency result was “inactive”.

As to `Cc1cn([C@H]2C[C@H](F)[C@@H](CO)O2)c(=O)[nH]c1=O`, the Potency result is “inactive”.

With `ClC1=C(Cl)C1(Cl)Cl`, the Potency entry is “inactive”.

On to `CCOC(=O)c1ccc(NC(=O)CN2CCCCC2)cc1`, for which the Potency result was “inactive”.

Take `CC1CCCO1` (stereo not given): the Potency entry was “inactive”.

As for `CCN(CC)CCOC(=O)C(c1ccccc1)c1ccccc1`, the Potency result is “inactive”.

Regarding `COc1ccc(C)cc1`, the Potency entry is “inactive”.

Consider `CCCCC[C@H](O)/C=C/[C@H]1[C@H](O)CC(=O)[C@@H]1C/C=C\CCCC(=O)O`, for which the Potency result is “inactive”.

As for `Cc1c[nH]c2ccccc12`, the Potency result is “inactive”.

`Cc1ccc2c(c1)CCCN2`: the Potency entry was “inactive”.

With `CC(=O)NCCO`, the Potency entry is “inactive”.

Consider `CC(=O)NNC(C)=O`, for which the Potency result is “inactive”.

Turning to `Nc1ccc(F)cc1`, the Potency entry is “inactive”.

For `CC(=O)OC(C)C[N+](C)(C)C` (stereo not given), the Potency entry is “inactive”.

As to `CC(C)(C)S`, the Potency entry was “inactive”.

For the compound `CC1C(C)(C)C2=C(C(=O)CCC2)C1(C)C` (stereo not given), the Potency entry is “inactive”.

Take `Nc1nc2ccc(OC(F)(F)F)cc2s1`: the Potency result is “inactive”.

For the compound `CC(C)c1ccc(C(=O)N=C(N)N)cc1S(C)(=O)=O`, the Potency result was “inactive”.

Take `NC(=O)CCCCC(N)=O`: the Potency entry was “inactive”.

For the compound `O=C1[C@@H]2[C@H]3CC[C@H](C3)[C@@H]2C(=O)N1CCCCN1CCN(c2ncccn2)CC1`, the Potency result is “inactive”.

For the compound `COc1cc(S(=O)(=O)Nc2ccccc2)c(OC)cc1N`, the Potency result is “inactive”.

Consider `O=C(O)c1cc(Cl)cc(Cl)c1O`, for which the Potency entry was “inactive”.

Consider `CC(=O)OCC1=C(C(=O)O)N2C(=O)[C@@H](NC(=O)CSc3ccncc3)[C@H]2SC1`, for which the Potency entry is “inactive”.

On to `O=C(O)CCCc1c[nH]c2ccccc12`, for which the Potency result was “inactive”.

For the compound `Oc1ccc2c(c1)Cc1ccccc1-2`, the Potency entry is “inactive”.

In the case of `CC1CCCC(=O)C1=O` (stereo not given), the Potency entry was “inactive”.

As to `CCN(CC)c1cccc(O)c1`, the Potency entry was “inactive”.

As to `Cc1ccc(N(CCO)CCO)cc1`, the Potency result was “inactive”.

For the compound `CC/C=C\C/C=C\C/C=C\CCCCCCCC(=O)OCC`, the Potency result was “inactive”.

Take `O=C1OC[C@H](Cc2cccc(O)c2)[C@H]1Cc1cccc(O)c1`: the Potency entry was “inactive”.

For `CCCCCC`, the Potency entry is “inactive”.
